ST2 inh: IL1RL1 inhibition; Q01638; AlphaLISA ST2-Fc/biotin-IL-33 interaction, 1 h; inhibition, % for hits at 17 µM; 2.3% of 78,000 active; AID 1259354; in the data active = inhibition above about 30%
Target sequence (Q01638 whole entry, looked up): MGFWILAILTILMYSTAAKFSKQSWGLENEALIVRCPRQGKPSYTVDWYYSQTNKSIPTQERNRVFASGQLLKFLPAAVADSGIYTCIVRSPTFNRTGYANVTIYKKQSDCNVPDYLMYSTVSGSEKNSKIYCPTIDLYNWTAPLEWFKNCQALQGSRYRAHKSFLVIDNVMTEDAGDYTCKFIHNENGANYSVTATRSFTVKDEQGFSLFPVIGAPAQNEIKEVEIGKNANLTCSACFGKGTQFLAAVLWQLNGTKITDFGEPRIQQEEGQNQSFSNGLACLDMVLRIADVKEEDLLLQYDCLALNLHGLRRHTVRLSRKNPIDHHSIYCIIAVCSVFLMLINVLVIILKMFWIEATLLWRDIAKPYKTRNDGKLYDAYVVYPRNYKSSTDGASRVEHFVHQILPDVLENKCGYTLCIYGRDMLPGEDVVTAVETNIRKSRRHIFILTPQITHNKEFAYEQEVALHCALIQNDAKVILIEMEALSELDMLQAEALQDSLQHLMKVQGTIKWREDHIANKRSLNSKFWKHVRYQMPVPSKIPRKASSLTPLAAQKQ
The depositor's hits bear a star; i = inactive. The entries come from a sample that favours hits as a whole.

SMILES	ST2 inh
COc1cccc(-c2nccn2-c2cccc(C(C)=O)c2)c1OC	i
CC(=O)NC(=O)c1cc2cc(Cl)cc(Cl)c2oc1=Nc1cccc(C#N)c1	i
C/C(Cl)=C\CN1C(=O)C(=O)c2cccc(C)c21	54%*
CCC(C)n1c(Cc2ccc(O)cc2)n[nH]c1=O (configuration not stated)	33%*
CC1=CC(C)(C)N(C(=O)CN2C(=O)c3cccc([N+](=O)[O-])c3C2=O)c2ccccc21	32%*
Cc1c(N2CCCC2)ccc2c1NC(=O)CC2c1ccc2c(c1)nnn2C (configuration not stated)	i
CC(=O)c1ccc(N=Cc2ccc(C=Nc3ccc(C(C)=O)cc3)cc2)cc1	i
Cc1cc(C)cc(OCC(=O)Nc2nccs2)c1	i
N#C/C(=C\c1ccc(-c2ccccc2)o1)C(=O)Nc1cccc2ncccc12	40%*
COc1ccc(N2C(=O)c3ccc(Oc4cccc(N)c4)cc3C2=O)cc1	i
COC(=O)c1ccc(-c2noc(CN(C)Cc3cccc(-n4nc(C)cc4C)c3)n2)cc1	i
COc1ccc(C(=O)Nc2ccc(-c3nc4cc(C)ccc4o3)c(O)c2)cc1Cl	30%*
Cc1ccc(-n2c(SCC(=O)NCCc3ccccc3)nc3c(c2=O)SCC3)cc1	31%*
Cc1ccc(C(=O)N2CCCN(C(=O)c3ccc(C)cc3)CC2)cc1	i
C=CCn1cc(CN2CCN(CCS(C)(=O)=O)CC2)c(C)n1	i
COc1ccc(N2CCN(C(=O)c3ccc(N(C)S(=O)(=O)c4ccccc4)cc3)CC2)cc1	i
Cc1ccc(-n2cccc2)cc1[N+](=O)[O-]	31%*
O=C(c1cnn2ccccc12)N1CC[C@@H](c2ccc3c(c2)OCO3)[C@H](O)C1	i
CN(CC(=O)N1CCN(c2cccc(Cl)c2)CC1)S(=O)(=O)c1ccc2c(c1)CCC(=O)N2	i
N#Cc1c(C(F)(F)F)cc(NCCN2CCOCC2)n2c1nc1ccccc12	34%*
O=C(c1cc2ccccc2[nH]1)N1CCC2(CCCN(Cc3cccnc3)C2=O)C1 (configuration not stated)	i
CCOC(=O)N1CCN(C(=O)c2ccc(N3CCC(NCCc4ccncc4)CC3)cc2)CC1	i
COc1ccc(/C(N)=N\OC(=O)c2ccc3c(c2)OCO3)cc1OC	i
C[C@H](C(=O)NCCN1CCOCC1)C1CC[C@@]2(C)Cc3sc(-c4ccccc4)nc3[C@@H](C)[C@@H]2[C@H]1O (some centres not stated)	i
Cc1ccc(C)c(OCC(=O)NCc2ccc3c(c2)OCO3)c1	i
SMILES	ST2 inh
CC1CCN(C(=O)Cn2cnc3c(cnn3-c3ccc(Cl)cc3)c2=O)CC1	i
COc1ccc(Nc2cc(C)nc(Nc3ccc(NC(=O)c4ccc(OC)cc4)cc3)n2)cc1	32%*
COc1cccc(OC)c1OC	i
N#Cc1ccccc1NC(=O)CSc1n[nH]c(-c2ccccc2)n1	i
O=C(Nc1c(C(=O)Nc2cccc(F)c2)oc2ccccc12)c1ccc(F)cc1	i
CC(C)N1CC[C@H](c2nnc(-c3cncn3C)o2)C1	i
CC(C)NC(=O)CCS(=O)(=O)c1cccc2nonc12	i
O=C(NC(=O)c1ccccc1)Oc1ccc([N+](=O)[O-])cc1	i
COc1ccccc1C1Nc2c(C(=O)O)cccc2C2C3CCC(C3)C12 (configuration not stated)	i
CNC(=O)CN1C(=O)/C(=C/c2ccccc2C)Sc2ccccc21	i
COc1cc2ccccc2cc1C(=O)Oc1cccc2cccnc12	i
O=C(COc1ccc(Br)cc1)Nc1ccc(F)cc1	39%*
CCS(=O)(=O)NC(C)C(c1cccs1)N1CCOCC1 (configuration not stated)	i
Cc1nc2ccc(Cl)cc2s1	i
Cc1ccc(-c2nc3ccc(Br)cn3c2Nc2ccc3c(c2)OCO3)o1	i
O=S(=O)(NCc1nc2cccnc2n1Cc1ccc(Cl)cc1)c1ccc(F)c(Cl)c1	i
CC(=O)N1CCC(N(C)CCCc2cnn(C)c2)CC1	i
CCOC(=O)c1nn(CCC(F)(F)F)c2c1CN(C(=O)c1cncs1)CC2	i
Cn1ccnc1-c1ccc(NCCn2ccc3ccccc32)nn1	i
CC1=CC(C)(C)N(C(=O)CN2C(=O)c3ccccc3C2=O)c2ccccc21	i
COc1cccc(-c2ccccc2NC(=O)C2CCN(Cc3ccc4nonc4c3)CC2)c1	i
C=CCOc1ccc(/C=c2\sc3nc(=O)c(Cc4ccccc4)nn3c2=O)cc1	i
O=C(NCc1ccc(Cl)cc1)c1ccc(CS(=O)(=O)c2ccc(Br)cc2)o1	i
Clc1ccc2nc(-c3ccco3)c(Nc3ccc4c(c3)OCO4)n2c1	i
O=C1OC(c2ccc([N+](=O)[O-])cc2)=N/C1=C\c1ccc([N+](=O)[O-])cc1	i
SMILES	ST2 inh
Cc1nc2ccc(NC(=O)NC3CC3)cc2nc1C	i
CCOC(=O)c1c(-c2ccccc2)oc2ccc(OC)cc12	i
CCN(CC)CCCNC(=O)c1ccc2c(c1)N(Cc1ccc(C)cc1)CCS2	i
CC(=O)C1=C(c2ccccc2)C(=O)c2ccccc2C1=O	48%*
COc1ccc2nc3oc(C(=O)Nc4ccc(OC)c(Cl)c4)cc3cc2c1	37%*
Cc1ccc(SCc2cc(=O)[nH]c(SCC(=O)Nc3ccc(Cl)cc3C)n2)cc1	i
CN1C[C@@H](NC(=O)c2cccnc2)C[C@H]1c1nc(-c2ccc(Cl)cc2)no1	i
NC1=C(N2CCCCC2)C(=O)c2ccccc2C1=O	71%*
CCCCN(CC)S(=O)(=O)c1ccc(C(=O)Nc2nnc(-c3cccc(OC)c3)o2)cc1	i
c1ccc(COc2ccc(-n3cnnc3)cc2)nc1	i
O=C(Nc1ccc2nc(-c3ccco3)c(-c3ccco3)nc2c1)N1CCSCC1	30%*
COc1cc(C=O)ccc1OC(=O)N1CCOCC1	i
N#Cc1nc(-c2ccc(F)cc2)oc1N1CCOCC1	i
COc1ccccc1NC(=O)Nc1ccc(=O)n2c1[C@@H]1C[C@@H](CN(C3CCN(C(C)=O)CC3)C1)C2	i
Cc1ccc(OCC(=O)Nc2cc(-c3nc4ncccc4o3)ccc2Cl)cc1C	30%*
O=C1CC(NS(=O)(=O)c2ccsc2)CN1CCCc1ccccc1 (configuration not stated)	i
COc1ccc(C2C(C(=O)NC(C)C)c3cc(OC)c(OC)cc3C(=O)N2C)cc1OC (configuration not stated)	i
O=C1CSc2ccc(C(=O)NCc3ccc(F)cc3)cc2N1	i
O=C(Cn1c(=O)n(-c2cc(F)ccc2F)c(=O)c2sccc21)N1CCCC1	i
Cc1ccc(S(=O)(=O)N=C2C=C(Nc3cccc(C(=O)O)c3)C(=O)c3ccccc32)cc1	53%*
Cn1c(=O)c2c(nc(Oc3ccc(Cl)cc3)n2Cc2ccc(F)cc2)n(C)c1=O	i
CCn1cc(C(=O)NC2CCCCCC2)c(=O)c2cc(S(=O)(=O)N3CCC(C)CC3)ccc21	i
c1ccc2[nH]c(CSc3ncn[nH]3)nc2c1	i
NNC(=O)C(=O)Nc1nc(-c2ccc(Br)cc2)cs1	i
Cc1nc2c(c(=O)[nH]1)CCN(S(=O)(=O)c1cc(Cl)ccc1Cl)C2	i
N#C/C(=C\c1ccco1)c1nc(-c2ccc(Br)cc2)cs1	32%*
CC(C)NC[C@H]1O[C@@H](CO)[C@@H](O)[C@H]1N1CCOCC1	i
CC(C(=O)Nc1nccs1)N1CCC2(CC1)Nc1ccccc1NC2=O (configuration not stated)	i

Bioassay records: PubChem, Paczesny and Yang Labs, IUPUI and University of Michigan
